Measured values taken from the supplement of paper PMC6555819.

What was measured:
Assay in all cases: PBM binding z-score (relative to random genomic background probes); higher = stronger binding; sequences stand for … in GC…GCGATTGACAGCGTAGAATGAAGG
[1] = tested on: FXR:RXRa (NR concentration 270 nM, RXRa partner concentration 90 nM)
Method in brief: (§1)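 Binding buffer was PBS pH 7.4 with 2% milk, 0.02% Triton X-100, 1 mM DTT, 0.2 mg/mL BSA and 0.4 mg/ml salmon testes DNA. In it, ligand-free nuclear receptor dimers were incubated 1 h on custom Agilent 4×180K protein-binding microarrays carrying double-stranded probes. Antibodies against each partner (one per run) detected binding, and z-scores were calculated against random background probes after regression normalization of scanned fluorescence.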

[2] = tested on: LXRa:RXRa (NR concentration 270 nM, RXRa partner concentration 90 nM)
Method in brief: as §1

[3] = tested on: LXRa homodimer (NR concentration 270 nM)
Method in brief: as §1

[4] = tested on: LXRb:RXRa (NR concentration 270 nM, RXRa partner concentration 90 nM)
Method in brief: as §1

[5] = tested on: LXRb homodimer (NR concentration 270 nM)
Method in brief: as §1

[6] = tested on: PPARa:RXRa (NR concentration 270 nM, RXRa partner concentration 90 nM)
Method in brief: as §1

[7] = tested on: PPARg:RXRa (NR concentration 180 nM, RXRa partner concentration 90 nM)
Method in brief: as §1

[8] = tested on: PPARg:RXRa 270nM:90nM, anti-RXR (NR concentration 270 nM, RXRa partner concentration 90 nM)
Method in brief: as §1

[9] = tested on: PPARg:RXRa 30nM:10nM, anti-RXR (NR concentration 30 nM, RXRa partner concentration 10 nM)
Method in brief: as §1

[10] = tested on: PPARg:RXRa 90nM:30nM, anti-RXR (NR concentration 90 nM, RXRa partner concentration 30 nM)
Method in brief: as §1

[11] = tested on: PPARg:RXRa DBDmut IVT, anti-RXR (DBD mutation: RXRa K156A/R161A, NR concentration 270 nM, RXRa partner concentration 90 nM)
Method in brief: as §1

[12] = tested on: PPARg:RXRa IVT, anti-PPARg (NR concentration 270 nM, RXRa partner concentration 90 nM)
Method in brief: as §1

[13] = tested on: PPARg DBDmut:RXRa IVT, anti-PPARg (DBD mutation: PPARg1 K132A/R137A, NR concentration 270 nM, RXRa partner concentration 90 nM)
Method in brief: as §1

[14] = tested on: PPARg DBDmut IVT, anti-PPARg (DBD mutation: PPARg1 K132A/R137A, NR concentration 270 nM)
Method in brief: as §1

[15] = tested on: PPARg homodimer (NR concentration 180 nM)
Method in brief: as §1

[16] = tested on: PXR:RXRa (NR concentration 270 nM, RXRa partner concentration 90 nM)
Method in brief: as §1

[17] = tested on: PXR homodimer (NR concentration 270 nM)
Method in brief: as §1

[18] = tested on: RARa:RXR (NR concentration 270 nM, RXRa partner concentration 90 nM)
Method in brief: as §1

[19] = tested on: RARa homodimer (NR concentration 270 nM)
Method in brief: as §1

[20] = tested on: RARb:RXRa (NR concentration 270 nM, RXRa partner concentration 90 nM)
Method in brief: as §1

Row | Sequence | PBM binding z-score [1] | PBM binding z-score [2] | PBM binding z-score [3] | PBM binding z-score [4] | PBM binding z-score [5] | PBM binding z-score [6] | PBM binding z-score [7] | PBM binding z-score [8] | PBM binding z-score [9] | PBM binding z-score [10] | PBM binding z-score [11] | PBM binding z-score [12] | PBM binding z-score [13] | PBM binding z-score [14] | PBM binding z-score [15] | PBM binding z-score [16] | PBM binding z-score [17] | PBM binding z-score [18] | PBM binding z-score [19] | PBM binding z-score [20]
1 | TCGAGTAGGTTAGGGGCATGCAGAATGGCGTCGA | 0.354 | 0.125 | -0.474 | 0.49 | -0.161 | 1.29 | 0.641 | 1.68 | 0.979 | 1.27 | 1.92 | 1.32 | -0.639 | -1.3 | 0.568 | 0.108 | -0.44 | 0.383 | -0.355 | 1.2
2 | CCTAGCAGGCCAGGGTCACTCGAGCATTTCGCTT | 2.22 | 1.62 | -0.424 | 1.78 | -0.991 | 2.98 | 0.557 | 1.6 | -0.327 | 0.652 | 0.58 | 1.02 | -0.592 | -1.77 | 0.543 | 2.32 | -0.255 | 3.1 | -0.646 | 2.57
3 | CCTAGTTGGTCAGGCGGTCACACACCGGATATGA | 0.554 | 0.309 | 0.525 | 0.155 | 0.122 | 0.32 | 0.706 | 0.973 | -0.186 | 0.129 | 0.37 | 0.945 | -0.344 | -0.024 | 0.926 | 0.0317 | 0.384 | -0.0122 | 0.796 | 1.75
4 | ACTCGGAGGACAAAGGTCAGAGCAACGCCAGTGA | 4.23 | 4.45 | 1.56 | 3.47 | 0.134 | 5.14 | 7.86 | 7.16 | 6.17 | 7.18 | 0.873 | 3.67 | 0.771 | -0.247 | 2.78 | 3.99 | 0.422 | 5.03 | 0.859 | 4.58
5 | GCTTACGCGTCAAAGGTTATAGCATGAATAGAAT | 1.21 | 1.97 | -0.0765 | 2.18 | -0.553 | 3.38 | 3.1 | 3.84 | 2.28 | 4.07 | -0.0505 | 0.407 | -0.0262 | 0.00309 | 1.46 | 2.22 | -0.288 | 3.3 | -0.0243 | 1.22
6 | CGAACTAGTTCAGAACAGGACAGTGAAGGATGAT | 0.0852 | -0.165 | -0.0634 | -0.449 | -0.667 | -0.356 | 0.524 | -0.523 | -0.163 | -0.675 | -0.157 | -0.211 | 0.34 | 0.0845 | -0.297 | 0.137 | 0.378 | 0.131 | -0.252 | 0.618
7 | CCGACTGGGGCATAAGTTTACCATAAGCCAGCCC | -0.352 | -0.207 | -0.448 | -0.337 | -0.91 | 0.222 | 1.66 | 2.44 | 0.241 | 1.74 | 3.09 | 2.55 | -0.897 | -1.31 | 0.107 | -0.336 | -0.547 | -0.262 | -0.566 | 0.68
